Source: PubChem
This is a sample that favours compounds with a hit; in the whole collection about 18% have one here.
IL1B secr inh = inhibitors of inflammasome signaling (IL-1 beta secretion); THP-1 LPS/ATP IL-1B secretion, AlphaLISA, 16 h; stronger effect = lower value; activity change, % at 57.5 µM; 360,000 compounds, 4.7% hits; in the data active = activity change below about -50%; inconclusive = mostly about -30% to -49%
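THP-1 cells pretreated 1 hr with compounds (up to 57.5 uM final), then stimulated with LPS (250 ng/mL final) plus ATP (1.25 mM final); secreted IL-1B measured by AlphaLISA after 16 hr, decreased signal indicating inhibition.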
DT40 TDP1 no CPT = qHTS for Inhibitors of human tyrosyl-DNA phosphodiesterase 1 (TDP1): qHTS in cells in absence of CPT; 420,000 compounds, 15% hits; DT40 Tdp1-/- hTDP1 cells, no CPT, ATP luminescence, 48 h; Potency, µM (doses to about 46.2 µM), inactives show at the top dose activity change, negative = growth inhibition, hits mostly inhibitors; AID 686978, 2013; note: potency is the fitted concentration of half-maximal effect; nearly all actives have a fitted effect of over 55% in size
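Cells were dispensed at 400 per well, compounds added by pin tool, plates incubated ≥48 hr at 37 °C, then CellTiter-Glo added for 30 min at room temperature before luminescence reading. Line: DT40 Tdp1-/- complemented with hTDP1; camptothecin omitted.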
LDHA block = LDHA (human) enzyme inhibition; P00338; purified LDHA, NADH/diaphorase-resazurin fluorescence; stronger effect = lower value; activity change, % (values are at about 110 or 230 µM); 480,000 compounds, 0.15% hits; in the data active = activity change below about -30%; inconclusive = mostly about -25% to -30%;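 note: plate controls were DMSO wells for no effect and wells without enzyme for full effect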
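Enzyme activity of human lactate dehydrogenase 5 (2 nM; 0.06 mM NADH, 0.2 mM pyruvate, 5 min, RT) is measured via a resazurin/diaphorase fluorescence readout of residual NADH.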
Gal4-VP16 FLuc = counter-screen for ROR gamma inhibitors: Gal4-VP16 reporter. Drosophila S2 Gal4-VP16 UAS-luciferase, luminescence, 20 h. Potency, µM (doses to about 53.6 µM), for inactives: at the highest dose activity, negative = inhibition, actives largely listed as inhibitors. 310,000 compounds, 3.5% hits. AID 2546;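 note: Gal4-VP16 expression switched on by copper sulfate through the metallothionein promoter; potency is the fitted concentration of half-maximal effect; nearly all actives have a fitted effect of over 50% in size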
RORg inh = blocks mouse ROR gamma transcriptional activity. Potency, µM (top dose mostly 53.6 µM), without a hit: top-dose activity change, negative = inhibition, usual class: inhibitors. 310,000 compounds, 5.4% hits. AID 2551. Drosophila S2 Gal4-RORgamma UAS-luciferase reporter, 20 h; note: potency is the fitted concentration of half-maximal effect; nearly all actives have a fitted effect of over 60% in size
Target sequence (P51450 whole entry, looked up, the tested form may be a part): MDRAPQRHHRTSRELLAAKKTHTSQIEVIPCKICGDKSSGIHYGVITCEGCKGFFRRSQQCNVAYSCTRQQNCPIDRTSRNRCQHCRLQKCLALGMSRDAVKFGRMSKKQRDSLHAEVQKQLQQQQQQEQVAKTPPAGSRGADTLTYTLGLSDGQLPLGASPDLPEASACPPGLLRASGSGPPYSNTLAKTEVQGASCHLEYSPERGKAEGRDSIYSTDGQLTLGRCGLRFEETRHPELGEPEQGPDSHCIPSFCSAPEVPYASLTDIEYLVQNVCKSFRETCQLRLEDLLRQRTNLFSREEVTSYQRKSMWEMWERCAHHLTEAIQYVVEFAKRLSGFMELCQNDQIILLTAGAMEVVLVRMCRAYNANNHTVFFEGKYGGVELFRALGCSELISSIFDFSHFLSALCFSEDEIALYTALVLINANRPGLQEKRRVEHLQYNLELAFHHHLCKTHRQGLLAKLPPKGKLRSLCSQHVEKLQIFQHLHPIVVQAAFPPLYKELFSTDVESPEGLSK
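Luciferase reporter read in Schneider cells carrying Gal4-RORγ (mouse) and UAS-Photinus luciferase; cells given compound 1 h before 700 uM copper sulfate induction, then incubated 20 h at ambient temperature.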
DT40 TDP1 CPT = DT40-hTDP1 cell growth loss with CPT; chicken DT40 Tdp1-/-;hTDP1 cells + 20 nM CPT, ATP luminescence, 48 h; Potency, µM (top dose mostly 46.2 µM), inactives show at the highest dose activity change, negative = growth inhibition, actives largely listed as inhibitors; 420,000 compounds, 12% hits; AID 686979; note: potency is the fitted concentration of half-maximal effect; nearly all actives have a fitted effect of over 55% in size
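Chicken DT40 Tdp1-/- cells stably complemented with human TDP1 were seeded at 400 cells/well in medium containing 20 nM camptothecin, exposed to pin-transferred compounds, and grown at 37 °C for at least 48 hr. Viability was read as ATP luminescence.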
* hit, by the source's call; ? = inconclusive; . = not tested or not shown; ! = not active in a repeat; [ ] = another dose, or the depositor's remark. Unless noted, calls come from the whole dose curve; as a rule, active = well fitted curve in the direction sought with a large enough effect; inconclusive = small, poorly fitted or top-dose-only effect, or another doubt; inactive = no such curve, though single readings can be large; an effect the other way counts as inactive or inconclusive. Unless noted, % is set by controls: 0 for no effect and ±100 for the full control effect.

SMILES	IL1B secr inh	DT40 TDP1 no CPT	LDHA block	Gal4-VP16 FLuc	RORg inh	DT40 TDP1 CPT
Cc1nc(-c2ccsc2)sc1C(=O)Nc1ccc2[nH]c(=O)[nH]c2c1	.	.	2	.	.	.
CCCCC(=O)Nc1ccc2oc(-c3ccc(Cl)cc3)nc2c1	.	.	5	.	.	.
CN(C)c1ccc(/C=C/c2ncnc3ccccc23)cc1	.	16µM*	2	.	.	?
O=C(CCc1ccc2ccccc2n1)NCCc1ccc(C(F)(F)F)cc1	.	.	1	.	.	.
O=S(=O)(c1ccc(-c2csc(=Nc3ccc(OC(F)(F)Cl)cc3)n2CCCO)cc1)N1CCCC1	.	2.3µM*	8	.	.	2.9µM*
Nc1ccc(S(=O)(=O)N2CCOCC2)cc1	.	1%	-7	.	.	5%
Cc1nnc(Nc2ccc(S(N)(=O)=O)cc2)c2ccccc12	-3	7%	-5	21%	6%[1.91 µM]	29%
CCN1C(=O)N[C@H](c2ccc(Br)cc2)C(C(=O)OC)=C1C	7	-16%	-5	.	.	-5%
COc1ccc(C2C(=O)N(C3CCCCCC3)CC(=O)N2Cc2ccc(C)cc2)cc1 (configuration not stated)	.	26µM*	1	.	.	23µM*
COc1ccc(CCN2C(=O)C3C4CCC(C4=C(C)C)C3C2=O)cc1OC (configuration not stated)	2	8.2µM*	0	?	-12%	?
CC(C)c1ccccc1-n1c(SCC(=O)N2CCc3ccccc3C2)nc2ccccc2c1=O	?	23µM*	1	-15%	26%	?
CC1(C(=O)NCc2cccs2)CCN1C(=O)Cc1cccc2ccccc12 (configuration not stated)	-4	16µM*	-7	.	.	29µM*
CCOC(=O)c1c(CN2CCC(C)CC2)oc2ccc(OC)cc12	-29	?	5	-2%	-19%	23µM*
CCCCCCN1C[C@H](O)[C@@H](n2cc(-c3ccc(F)cc3)nn2)C[C@@H]1c1ccc(C)cc1	-18	23µM*	-2	.	.	?
O=C(CSc1nnc(N2CCCC2)n1-c1ccccc1Cl)N1CCN(c2ccccn2)CC1	-14	?	-4	.	.	?
CCCC(=O)Nc1ccc2c(c1)nc(CN1CCN(C(=O)OCC)CC1)n2C	24	-6%	5	-3%	-15%	0%
CCc1ccc2[nH]c(=O)c(CN(Cc3ccccc3)Cc3nnnn3C(C)(C)C)cc2c1	.	11µM*	7	.	.	14µM*
O=C1c2ccccc2S(=O)(=O)c2cc(N3CCOCC3)ccc21	?	21µM*	3	.	.	12µM*
CCOc1ccc(-c2cc(C(=O)NCCCN(C)C)c3ccccc3n2)cc1	.	.	8	.	.	.
NC(=O)CC(NC(=O)c1cccc(Br)c1)c1ccc(NC2CCCCCCCCCCC2)c([N+](=O)[O-])c1 (configuration not stated)	-2	-12%	0	1%	13%	2%
CCNc1nc(CN2CCCCC2)nc2scc(-c3ccccc3)c12	-91*	16µM*	-3	?	16µM*	12µM*
CCOc1ccc(-c2ccccc2)cc1C=O	.	.	-10	.	.	.
COc1ccccc1NC(=S)NCCSc1ccc(Cl)cc1	0	-22%	-1	?	18µM*	-2%
CCOc1cc2c(cc1O)CCC1C2CCC2(C)C(O)CCC12 (configuration not stated)	10	0.21µM*	9	.	.	0.26µM*
CCN(CC)S(=O)(=O)c1ccc(Oc2ccc(S(=O)(=O)N(CC)CC)cc2)cc1	?	5.8µM*	-6	7.1µM*	?	18µM*
SMILES	IL1B secr inh	DT40 TDP1 no CPT	LDHA block	Gal4-VP16 FLuc	RORg inh	DT40 TDP1 CPT
COc1ccc(OCC(=O)Nc2ccccc2C(=O)N2CCOCC2)cc1	16	-8%	-4	-1%[10 µM]	-12%	0%
CC(/C=C1\SC(=O)N(CC(=O)Nc2ccc(O)cc2)C1=O)=C\c1ccccc1	-76*	-24%	-7	-14%	20%	-24%
COCC(=O)N(C)[C@H]1C[C@H]2c3[nH]c4ccccc4c3CCN2C(=O)[C@H]1[C@H](C)O	19	?	-3	.	.	-20%
CCOC(=O)c1[nH]c(C)c(C(=O)Cn2cnc3ccccc3c2=O)c1C	.	.	8	.	.	.
Cc1ccc(NC(=O)CNCC2CCCCC2)cc1S(=O)(=O)N(C)C	-23	?	-16	-4%	12%	16µM*
Cc1ccc(NC(=O)c2c(C)oc3ccc(O)c(CN(C)Cc4ccccc4)c23)c(C)c1	.	15µM*	3	.	.	16µM*
CC(C)CCOc1ccc(C(=O)CCN(C)C)cc1	.	.	5	.	.	.
Cc1ccc(-c2nn3c(C)nnc3c3ccccc23)cc1S(=O)(=O)NC(C)(C)CO	98	?	-2	6%	-44%	?
O=c1c2ccccc2[nH]c(=S)n1CCc1ccccc1	34	-4%	-6	3.2µM*	1.6µM*	-2%
Cc1nn(CCC(=O)NNC(=S)Nc2ccc([N+](=O)[O-])cc2)c(C)c1[N+](=O)[O-]	28	-21%	-2	-1%	-17%	6%
CC(c1ccccc1)c1nnc(NC(=O)Nc2ccccc2F)s1 (configuration not stated)	38	?	-2	-15%	-9%	?
CC(C)(CNC(=O)CCc1ncc(-c2ccccc2F)o1)N1CCOCC1	.	.	-3	.	.	.
CC(NC(=O)c1ccccc1C(F)(F)F)C1CC2CCC1C2 (configuration not stated)	.	.	-4	.	.	.
CCOC(=O)Oc1ccc2c(=O)c(Oc3cccc(C)c3)c(C(F)(F)F)oc2c1	.	.	3	.	.	.
COc1cc(NC(=O)c2ccccc2[N+](=O)[O-])ccc1NC(=O)c1cc2ccccc2o1	?	8.2µM*	-3	.	.	16µM*
Cn1c(=O)c2c(ncn2CC(=O)Nc2ccc3c(c2)OCO3)n(C)c1=O	-2	-7%	5	.	.	-13%
COc1ccc([C@H]2C[C@H](n3cc(-c4ccc(F)cc4)nn3)[C@@H](O)CN2CC2CCCCC2)cc1	-10	?	-1	.	.	?
COc1ccc(S(=O)(=O)NC2CCCC2)cc1Cl	-4	7%	-1	3%	-2%	18%
Cc1ccc(S(=O)(=O)Nc2cc3c(cc2NCc2ccccc2)n(C)c(=O)n3C)c(C)c1	.	23µM*	23	.	.	8.2µM*
COc1ccc2[nH]cc(C(=O)CN(C)CCc3ccc(OC)c(OC)c3)c2c1	0	21µM*	4	-2%	?	18µM*
Cc1cc(C)c(C)c(S(=O)(=O)N2CCN(c3ncnc4sc(C)c(C)c34)CC2)c1C	14	?	-8	2%	-18%	-24%
N#Cc1ccccc1CSc1ccc(-c2nc3ccccc3[nH]2)cn1	-71*	?	-8	-3%[0.365 µM]	?	?
